The values below come from PubChem BioAssay AID720555 (National Center for Advancing Translational Sciences (NCATS), 2013).

Values joined by “and” are separate entries in the source; they are usually repeats but may differ in a detail not shown here. Equal entries are not always repeated. Records with an inconclusive call do not appear. A number with no mark means an inactive call. Active and inactive are the calls of the source. Calls come from the whole dose curve; as a rule, active = well fitted inhibition curve with a large enough effect; inconclusive = small, poorly fitted or top-dose-only effect; inactive = no such curve, though single readings can be large or run the other way.

RecQ-like DNA helicase BLM (Homo sapiens), sequence (P54132 whole entry, looked up): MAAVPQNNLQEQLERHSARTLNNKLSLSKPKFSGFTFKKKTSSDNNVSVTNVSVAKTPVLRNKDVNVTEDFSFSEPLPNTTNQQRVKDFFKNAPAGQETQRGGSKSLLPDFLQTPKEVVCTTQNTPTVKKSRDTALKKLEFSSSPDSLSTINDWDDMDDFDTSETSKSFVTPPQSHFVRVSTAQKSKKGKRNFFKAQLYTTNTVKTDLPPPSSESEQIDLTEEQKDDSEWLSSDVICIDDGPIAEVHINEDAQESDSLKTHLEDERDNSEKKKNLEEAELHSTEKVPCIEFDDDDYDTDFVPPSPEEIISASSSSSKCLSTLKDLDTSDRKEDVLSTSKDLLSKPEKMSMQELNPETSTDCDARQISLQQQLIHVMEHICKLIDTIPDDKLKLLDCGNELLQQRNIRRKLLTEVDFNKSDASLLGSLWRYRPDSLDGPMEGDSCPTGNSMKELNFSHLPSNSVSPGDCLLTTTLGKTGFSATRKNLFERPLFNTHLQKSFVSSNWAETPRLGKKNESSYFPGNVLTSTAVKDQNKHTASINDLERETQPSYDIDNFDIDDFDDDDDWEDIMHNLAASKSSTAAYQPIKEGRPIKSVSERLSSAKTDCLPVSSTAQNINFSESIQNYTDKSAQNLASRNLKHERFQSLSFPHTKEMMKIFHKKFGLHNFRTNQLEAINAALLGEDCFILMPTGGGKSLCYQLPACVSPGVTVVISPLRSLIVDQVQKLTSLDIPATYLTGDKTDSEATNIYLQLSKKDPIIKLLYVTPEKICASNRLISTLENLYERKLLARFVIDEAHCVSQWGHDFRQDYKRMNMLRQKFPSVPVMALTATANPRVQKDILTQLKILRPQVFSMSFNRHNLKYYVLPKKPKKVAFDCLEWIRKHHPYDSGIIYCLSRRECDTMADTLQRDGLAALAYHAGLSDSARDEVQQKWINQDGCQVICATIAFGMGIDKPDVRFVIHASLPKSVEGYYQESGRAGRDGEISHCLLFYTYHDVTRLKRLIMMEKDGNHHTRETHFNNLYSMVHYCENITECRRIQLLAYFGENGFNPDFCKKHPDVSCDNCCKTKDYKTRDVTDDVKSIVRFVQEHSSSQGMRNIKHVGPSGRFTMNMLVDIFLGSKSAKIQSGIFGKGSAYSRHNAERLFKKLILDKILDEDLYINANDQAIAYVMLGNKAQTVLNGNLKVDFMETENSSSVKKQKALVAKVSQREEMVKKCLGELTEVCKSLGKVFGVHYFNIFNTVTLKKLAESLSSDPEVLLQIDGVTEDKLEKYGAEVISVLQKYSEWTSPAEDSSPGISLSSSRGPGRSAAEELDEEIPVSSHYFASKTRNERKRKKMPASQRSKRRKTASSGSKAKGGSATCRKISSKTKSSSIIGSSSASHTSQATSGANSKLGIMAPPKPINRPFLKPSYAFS

The target of this test is RecQ-like DNA helicase BLM (Homo sapiens) (UniProt P54132). The test is described as follows: qHTS for Inhibitors of Bloom's syndrome helicase (BLM): Helicase DNA unwinding fluorescent orthogonal confirmatory assay for SAR. The following applies: fluorescence, orthogonal confirmation; series mostly up to 55.6 µM; activity change, negative = inhibition: at the top concentration. The source says:
Human RecQ DNA helicases participate in maintenance of genome stability and DNA repair. While other types of helicases have been explored as targets for drug development, members of the RecQ family have remained less well characterized. Mutations of the Bloom helicase gene have been associated with the rare human genetic disease called Bloom syndrome. […] Moreover, identified inhibitors can be used in cells and animal models to examine the consequences of inhibition on the survival of cancer cells where it has been shown that BLM plays an important role.
A fluorescence-based, biochemical assay in 1536 well format was developed to evaluate inhibition of BLM DNA unwinding activity. This assay was used to screen the MLPCN library. The resulting compounds were subjected to orthogonal and secondary biochemical assays to triage the initial hits, to classify compounds based on mode of action and to derive structure activity relationships (SARs) of candidate effectors. The data herein is the result of the Helicase DNA unwinding fluorescent orthogonal confirmatory assay. This fluorescent-based assay employs a purified BLM enzyme and utilizes gel electrophoresis to monitor the helicase-mediated unwinding of a fluorescently-labeled DNA substrate. For this assay decrease in the single-stranded DNA product band on the gel = inhibition of the BLM helicase activity. Inhibition is the desired outcome for this assay.
NIH Chemical Genomics Center [NCGC]
NIH Molecular Libraries Probe Centers Network [MLPCN]
Assay Submitter (PI): Opher Gileadi, Structural Genomics Consortium, University of Oxford, UK
Unwinding assay for the BLM helicase was carried out in a reaction buffer containing 50 mM Tris-HCl pH 7.5, 50mM NaCl, 2mM MgCl2, 2mM ATP, 1mM DTT, and 0.1 mg/ml BSA. Optimal substrate and enzyme concentrations as well as reaction times were determined experimentally. All reactions were performed at room temperature and terminated by the addition of loading buffer containing 20mM EDTA and 2.5% bromophenol blue. Reaction products were then separated on 15% non-denaturing polyacrylamide gels in 1x TAE, and the DNA was visualized using the Bio-Rad ChemiDocTM XRS Gel Imager. Substrate and product bands were quantified using ImageJ. The data was normalized against no-inhibitor and no-enzyme controls.
Regarding `O=C(Nc1ccc(-n2ccnc2)c(F)c1)Nc1nnc(-c2ccncc2)s1`, the Potency was 10 µM (active).

As for `O=C(Nc1ccc(Cl)c(Cl)c1)N1CCN(c2ccncc2)CC1`, the “activity change, negative = inhibition” value was 6% [at 53.6 µM]. As to `N#Cc1cc(NC(=O)Nc2nnc(-c3ccncc3)s2)ccc1-c1ccc[nH]1`, the Potency is 3.55 µM (active). On to `N/C(=N\c1nnc(-c2ccncc2)s1)Nc1ccc(F)c(C(F)(F)F)c1`, for which the Potency was 35.5 µM (active). Regarding `N#Cc1cc(NC(=O)Nc2nnc(-c3ccncc3)s2)ccc1F`, the Potency was 1.41 µM (active). Take `Cc1cc(Nc2c(Nc3nnc(-c4ccncc4)s3)c(=O)c2=O)ccc1Cl`: the Potency was 22.4 µM (active). With `CC(=O)c1ccc(NC(=O)Nc2nnc(-c3ccncc3)s2)cc1`, the “activity change, negative = inhibition” value is 3.44%. Take `Cc1cnccc1-c1nnc(NC(=O)Nc2ccc(F)c(C(F)(F)F)c2)s1`: the Potency was 1.26 µM (active). On to `O=C(Nc1ccc2ccccc2c1)Nc1nnc(-c2ccncc2)o1`, for which the “activity change, negative = inhibition” value is -6.58%. `O=C(Nc1ccc(Cl)c(Cl)c1)Nc1cccc(-c2ccncc2)n1`: the Potency is 3.98 µM (active).

Regarding `O=C(Nc1ccc(-c2nc3ccccc3[nH]2)cc1)Nc1ccc2c(c1)OCCO2`, the “activity change, negative = inhibition” value was -0.67%.

Take `O=C(Nc1ccc2ccccc2c1)Nc1nnc(-c2ccccc2)s1`: the “activity change, negative = inhibition” value was 4.37%. On the same count and under the same terms, under `CCOc1ccc(NC(=O)Nc2ccc(-c3nc4ccccc4[nH]3)cc2)cc1` stands -5.73%; under `CN(C(=O)Nc1ccc2ccccc2c1)c1nnc(-c2ccncc2)s1`, -4.83%.

For the compound `O=C(Nc1ccc2ccccc2c1)Nc1nnc(-c2ccncc2)s1`, the Potency is 10 µM (active). In the case of `S=C(Nc1ccc(Cl)c(Cl)c1)Nc1nnc(-c2ccncc2)o1`, the “activity change, negative = inhibition” value was 1.29%. In the case of `CC(C)(C)c1ccc(-c2nnc(NC(=O)Nc3ccc4ccccc4c3)s2)cc1`, the “activity change, negative = inhibition” value was 5.46%. Same read-out and setting: next, `CN1CCN(c2nnc(NC(=O)Nc3ccc(Cl)c(Cl)c3)s2)CC1`: 8.47%. For the compound `O=C(Nc1ccc(Cl)c(Cl)c1)Nc1nc(-c2ccncc2)cs1`, the Potency is 28.2 µM (active). Take `COc1ccccc1CNC(=O)Nc1nnc(-c2ccncc2)s1`: the “activity change, negative = inhibition” value is 0.3%. `Cc1cc(NC(=O)Nc2nnc(-c3cccnc3)s2)ccc1F`: the Potency was 25.1 µM (active). For `O=C(Nc1ccc2ccccc2c1)Nc1nnc(-c2ccc(Cl)cc2)s1`, the “activity change, negative = inhibition” value is -10.2%. For `O=C(Nc1ccc(F)c(C(F)(F)F)c1)Nc1cccc(-c2ccncc2)n1`, the Potency is 4.47 µM (active). In the case of `O=C(Nc1ccc(F)nc1)Nc1nnc(-c2ccncc2)s1`, the Potency is 22.4 µM (active).

In the case of `O=C(Nc1ccc(-c2cn[nH]c2)cc1)Nc1nnc(-c2ccncc2)s1`, the Potency is 31.6 µM (active).

On to `O=C(Nc1ccc(F)c(F)c1)Nc1nnc(-c2ccncc2)s1`, for which the Potency is 8.91 µM (active). Same read-out and setting: next, `O=C(Nc1ccc(-c2cn[nH]c2)c(C(F)(F)F)c1)Nc1nnc(-c2ccncc2)s1`: 15.8 µM (active); `N#Cc1cc(NC(=O)Nc2nnc(-c3ccncc3)s2)ccc1-c1cn[nH]c1`: 1.58 µM (active) and 7.08 µM (active).

Turning to `O=C(Nc1cccc(C(F)(F)F)c1)Nc1nnc(-c2ccncc2)s1`, the Potency was 14.1 µM (active).

`O=C(Nc1cc(F)cc(F)c1)Nc1nnc(-c2ccncc2)s1`: the Potency was 15.8 µM (active).

Turning to `O=C(Nc1ccc(F)c(C(F)(F)F)c1)Nc1nnc(C2CCCCC2)s1`, the “activity change, negative = inhibition” value is 5.75%.

As to `S=C(Nc1ccc(Cl)c(Cl)c1)Nc1nnc(-c2ccncc2)s1`, the Potency is 3.98 µM (active). Same read-out and setting: next, `N#Cc1ccc(NC(=O)Nc2nnc(-c3ccncc3)s2)c(Cl)c1`: 11.2 µM (active); `O=C(NCc1ccc(Cl)c(Cl)c1)Nc1nnc(-c2ccncc2)s1`: 39.8 µM (active); `O=C(Nc1ccc(Cl)c(C(F)(F)F)c1)Nc1cccc(-c2ccncc2)n1`: 20 µM (active).

With `N#Cc1cc(NC(=O)Nc2cccc(-c3ccncc3)n2)ccc1Cl`, the Potency is 0.631 µM (active). Consider `O=C(Nc1ccc(Cl)c(Cl)c1)Nc1nnc(NC2CCNCC2)s1`, for which the “activity change, negative = inhibition” value was 80.4%.

`O=C(Nc1ccc(Cl)c(Cl)c1)Nc1ccc(-c2ccncc2)s1`: the “activity change, negative = inhibition” value is 5.54% [at 53.6 µM]. Take `O=C(Nc1ccc(Br)c(Br)c1)Nc1nnc(-c2ccncc2)s1`: the Potency was 5.01 µM (active). With `O=C(Nc1ccc2ccccc2c1)Nc1nnc(-c2ccccc2F)s1`, the “activity change, negative = inhibition” value is -2.28%.
